In PubChem BioAssay AID2533 (National Center for Advancing Translational Sciences (NCATS), 2010):
“And” between values parts separate entries of the source, which are not always exact repeats. Identical values can stand only once. Records with an inconclusive call do not appear. Where a structure was tested more than once in an assay, its records may differ in their call. The source made the active and inactive calls. The call rests on the fitted dose curve; in most records, active means well fitted activation curve with a large enough effect; inconclusive means small, poorly fitted or top-dose-only effect; inactive means flat fitted curve, though single readings scatter.

These compounds were tested against Pyruvate kinase PKM (Homo sapiens) (UniProt P14618) (assay: Confirmation Concentration-Response Assay for Activators of Human Muscle isoform 2 Pyruvate Kinase: for Probe SAR). Conditions: purified PKM2, ATP generation, Kinase-Glo luminescence; series mostly up to 57.5 µM; activity change, positive = activation: at the top concentration.
Method in brief: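 ATP generation was detected by luciferase-coupled luminescence (Kinase-Glo). The reaction ran for 1 hour at room temperature with 0.1 mM ADP, 0.5 mM PEP and 0.1 nM purified hPK-M2 in 50 mM imidazole, pH 7.2, with 7 mM MgCl2. The enzyme was set at intermediate activity so activators could be detected.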
Further: nearly all actives have a fitted effect of over 60% in size.
Potency means the concentration at half of the fitted maximal effect.
Wherever activity change, positive = activation is given: % of control where 0% means no effect.

Sequence of Pyruvate kinase PKM (Homo sapiens) (P14618 whole entry, looked up, canonical isoform): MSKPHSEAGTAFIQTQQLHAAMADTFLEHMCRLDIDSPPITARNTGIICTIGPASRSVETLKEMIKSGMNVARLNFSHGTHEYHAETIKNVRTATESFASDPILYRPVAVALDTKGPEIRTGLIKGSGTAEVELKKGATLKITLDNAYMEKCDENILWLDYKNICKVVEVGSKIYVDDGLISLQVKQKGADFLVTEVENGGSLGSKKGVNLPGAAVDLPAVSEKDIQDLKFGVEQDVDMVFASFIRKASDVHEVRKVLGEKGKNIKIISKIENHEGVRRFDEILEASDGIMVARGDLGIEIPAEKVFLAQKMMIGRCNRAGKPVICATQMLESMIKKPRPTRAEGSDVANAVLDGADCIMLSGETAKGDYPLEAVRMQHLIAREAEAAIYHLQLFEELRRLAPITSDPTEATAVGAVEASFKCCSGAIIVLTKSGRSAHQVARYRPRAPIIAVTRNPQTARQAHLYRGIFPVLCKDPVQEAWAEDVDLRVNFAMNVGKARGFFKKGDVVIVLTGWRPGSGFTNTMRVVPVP

Structure (SMILES)	Potency	activity change, positive = activation
O=C1CCc2cc(Cl)c(S(=O)(=O)Nc3ccc(Cl)c(Cl)c3)cc2N1	73 nM (active)	–
Cc1cc(NS(=O)(=O)c2ccc3c(c2)CCC(=O)N3)ccc1Cl	517 nM (active)	–
Cc1ccc(NS(=O)(=O)c2ccc3ccccc3c2)cc1C	41100 nM (active)	–
COC(=O)c1ccccc1S(=O)(=O)Nc1cc(=O)c2ccccc2[nH]1	–	0.863% (inactive)
O=C1c2ccccc2C(=O)N1c1cncc2ccccc12	–	11.1% (inactive)
CNc1cccc(S(=O)(=O)N2CCCN(S(=O)(=O)c3ccc4c(c3)OCCO4)CC2)c1	103 nM (active)	–
O=C1c2ccccc2C(=O)N1c1cnc2ccccc2c1	–	5.74% (inactive)
O=C1c2ccccc2C(=O)N1c1cccc(O)c1	–	9.55% (inactive)
N#Cc1ccc(OC2=NS(=O)(=O)c3ccccc32)cc1	–	1.36% (inactive)
O=S1(=O)N=C(Sc2cccc3cccnc23)c2ccccc21	–	-20.5% (inactive)
CCCCN1C(=O)c2ccccc2C1=O	–	-9.91% (inactive)
O=C1c2ccccc2C(=O)N1c1ccc2ccccc2n1	–	3.11% (inactive)
O=S(=O)(c1ccc2c(c1)OCCO2)N1CCN(S(=O)(=O)c2c(F)cccc2F)CC1	517 nM (active) and 183 nM (active) and 291 nM (active)	–
Cc1cc2c(s1)c1cnn(Cc3ccccc3F)c(=O)c1n2C	inactive and 231 nM (active)	–
COc1ccc(OC2=NS(=O)(=O)c3ccccc32)cc1	–	11.5% (inactive)
Cc1ccc(NS(=O)(=O)c2cc3c(cc2Cl)CCC(=O)N3)cc1C	163 nM (active)	–
Cc1ccc(-c2nc3ccc(Cl)cn3c2Nc2ccccc2)o1	–	18.9% (inactive)
Cc1ccc(-c2nc3cccc(C)n3c2Nc2ccc(F)cc2)o1	–	12.2% (inactive)
O=S1(=O)N=C(Oc2ccc(Cl)cc2)c2ccccc21	–	14.4% (inactive)

Structure (SMILES)	Potency	activity change, positive = activation
Cn1c2cc(S(C)=O)sc2c2cnn(Cc3cccc(O)c3)c(=O)c21 (configuration not stated)	130 nM (active)	–
O=C1CCc2cc(S(=O)(=O)Nc3ccc4ncccc4c3)ccc2N1	–	21% (inactive)
Cc1ccc(Nc2c(-c3ccsc3)nc3cccc(C)n23)cc1	–	6.9% (inactive)
O=S1(=O)N=C(Oc2ccc(C(F)(F)F)cc2)c2ccccc21	–	5.27% (inactive)
Cc1ccc(NS(=O)(=O)c2ccc3c(c2)oc(=O)n3C)cc1C	10300 nM (active)	–
CC(=O)Nc1ccc(OC2=NS(=O)(=O)c3ccccc32)cc1	–	-3.56% (inactive)
Fc1ccccc1-c1ccc(-c2nc3ccc(Cl)cn3c2Nc2ccc(Cl)cc2)o1	–	0.0036% (inactive)
COc1cc(F)c(S(=O)(=O)N2CCCN(S(=O)(=O)c3ccc4c(c3)OCCO4)CC2)c(F)c1	58 nM (active)	–
Cc1ccc(NS(=O)(=O)c2cccc(Cl)c2)cc1C	16300 nM (active)	–
O=C1c2ccccc2C(=O)N1C1CCCCC1	–	8.3% (inactive)
COc1ccc(O)cc1	–	7.63% (inactive)
Cc1ccc(OC2=NS(=O)(=O)c3ccccc32)cc1	–	13.7% (inactive)
O=C1CCc2cc(S(=O)(=O)Nc3ccc(-c4ccccc4)cc3)ccc2N1	–	20.6% (inactive)
COc1cc(F)c(S(=O)(=O)N2CCCN(S(=O)(=O)c3ccc(N)cc3)CC2)c(F)c1	1300 nM (active)	–
Cc1cc(N2C(=O)c3ccccc3C2=O)n[nH]1	–	5.78% (inactive)
Cc1ccc(NS(=O)(=O)c2ccc3c(c2)CCC(C)(C)O3)cc1C	–	30% (inactive)
COc1cc(N2C(=O)c3ccccc3C2=O)c2ncccc2c1	–	5.59% (inactive)
Cc1ccc(NS(=O)(=O)c2ccc3c(c2)n(C)c(=O)n3C)cc1C	1460 nM (active)	–
